Test results as given in PubChem BioAssay AID1159580 (chemical genetic matrix, 2015).
Where “and” joins values, the source holds several entries; their conditions need not be identical. Equal entries are not always repeated. Hit rate of the full screen: of about 5,500 compounds, about 2,000 (36%) were called active. Inconclusive results (about 18%) are left out. No stated cut-off is given here; in the data, active means normalized growth mostly below about 0.91 (no sharp cut-off); inconclusive means no clear call, values can overlap the other calls; inactive means mostly above about 0.92. Some of the results follow.

Experiment: chemical genetic growth profiling, strain panel (AID 1159580);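 further: tested at 20 µM; growth read once vehicle control cultures reached saturation at 30 °C; 1 = growth at the plate median or of vehicle wells; lower values mean less growth of the strain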
Conditions: S. cerevisiae deletion strains, growth OD

Measured: normalized growth

NCc1ccc(S(N)(=O)=O)cc1
inactive: locus YAL021C, strain ccr4, hits give low values 1.01 | locus YAL026C, strain drs2, hits give low values 0.992 | locus YAL030W, strain snc1, hits give low values 1.01 | locus YBL061C, strain skt5, hits give low values 1.01 | locus YBR009C, strain hhf1, hits give low values 0.972 | locus YBR021W, strain FUR4, hits give low values 1.01 | locus YBR023C, strain chs3, hits give low values 1.02 | locus YBR171W, strain sec66, hits give low values 1 | locus YBR229C, strain ROT2, hits give low values 0.986 | locus YBR231C, strain swc5, hits give low values 1.02 | locus YBR279W, strain paf1, hits give low values 1 | locus YCL011C, strain gbp2, hits give low values 1.01 | locus YCL016C, strain dcc1, hits give low values 1.03 | locus YCL029C, strain bik1, hits give low values 0.993 | locus YCL061C, strain MRC1, hits give low values 1.02 | locus YCL069W, strain vba3, hits give low values 0.994 | locus YCR088W, strain abp1, hits give low values 1.01 | locus YDL005C, strain med2, hits give low values 1.02 | locus YDL035C, strain GPR1, hits give low values 1.01 | locus YDL040C, strain nat1, hits give low values 1 | locus YDL074C, strain BRE1, hits give low values 1.01 | locus YDL101C, strain DUN1, hits give low values 0.987 | locus YDL134C, strain PPH21, hits give low values 0.994 | locus YDL185W, strain tfp1, hits give low values 0.977 | locus YDL192W, strain arf1, hits give low values 0.979 | locus YDR001C, strain nth1, hits give low values 0.998 | locus YDR069C, strain doa4, hits give low values 1.01 | locus YDR101C, strain arx1, hits give low values 1.02 | locus YDR137W, strain rgp1, hits give low values 1.03 | locus YDR150W, strain NUM1, hits give low values 1.01 | locus YDR159W, strain sac3, hits give low values 0.983 | locus YDR162C, strain NBP2, hits give low values 1.01 | locus YDR195W, strain ref2 0.989 | locus YDR297W, strain sur2, hits give low values 1.01 | locus YDR318W, strain mcm21, hits give low values 0.99 | locus YDR334W, strain swr1, hits give low values 1 | locus YDR335W, strain msn5, hits give low values 1.01 | locus YDR388W, hits give low values 0.993 | locus YDR392W, strain spt3, hits give low values 0.969 | locus YDR502C, strain sam2, hits give low values 0.99 | locus YEL003W, strain gim4, hits give low values 0.982 | locus YEL037C, strain rad23, hits give low values 0.992 | locus YEL061C, strain CIN8 (second series), hits give low values 1 | locus YEL061C, strain CIN8, hits give low values 1.01 | locus YER015W, strain faa2, hits give low values 0.99 | locus YER016W, strain bim1, hits give low values 1.02 | locus YER110C, hits give low values 0.983 | locus YER111C, strain swi4, hits give low values 0.998 | locus YER155C, strain BEM2 (second series), hits give low values 1.01 | locus YER155C, strain BEM2, hits give low values 0.984 | locus YER167W, strain BCK2, hits give low values 1.02 | locus YFR010W, strain ubp6, hits give low values 0.995 | locus YGL078C, strain dbp3, hits give low values 0.98 | locus YGL086W, strain mad1, hits give low values 0.995 | locus YGL167C, strain pmr1, hits give low values 0.997 | locus YGL173C, strain kem1, hits give low values 1.02 | locus YGL227W, strain vid30, hits give low values 1.01 | locus YGL240W, strain doc1, hits give low values 1.04 | locus YGL248W, strain PDE1, hits give low values 0.984 | locus YGL253W, strain hxk2, hits give low values 1.01 | locus YGR135W, strain pre9, hits give low values 0.961 | locus YGR252W, strain gcn5, hits give low values 0.928 | locus YHR013C, strain ard1, hits give low values 1.04 | locus YHR027C, strain rpn1, hits give low values 1.02 | locus YHR030C, strain SLT2, hits give low values 1.01 | locus YHR079C, strain IRE1 (second series), hits give low values 0.991 | locus YHR079C, strain IRE1, hits give low values 1.04 | locus YHR094C, strain hxt1, hits give low values 0.996 | locus YHR129C, strain ARP1, hits give low values 0.986 | locus YHR142W, strain chs7, hits give low values 1.01 | locus YHR200W, strain rpn10, hits give low values 0.984 | locus YIL066C, strain RNR3, hits give low values 0.989 | locus YIL073C, strain SPO22, hits give low values 1.01 | locus YIL125W, strain kgd1, hits give low values 0.983 | locus YIR030C, strain dcg1, hits give low values 0.991 | locus YJL092W, strain hpr5, hits give low values 1.01 | locus YJL095W, strain BCK1 (second series), hits give low values 1.01 | locus YJL095W, strain BCK1, hits give low values 0.988 and 1.01 | locus YJL115W, strain asf1, hits give low values 1 | locus YJL129C, strain trk1, hits give low values 1.05 | locus YJL134W, strain LCB3, hits give low values 1 | locus YJL154C, strain vps35, hits give low values 1 | locus YJL164C, strain tpk1, hits give low values 0.98 | locus YJL166W, strain qcr8, hits give low values 1.04 | locus YJL168C, strain set2, hits give low values 0.991 | locus YJL187C, strain SWE1 (second series), hits give low values 0.981 | locus YJL187C, strain SWE1, hits give low values 1.01 | locus YJR043C, strain POL32, hits give low values 1.01 | locus YJR066W, strain TOR1, hits give low values 0.957 | locus YJR075W, strain HOC1, hits give low values 0.995
